High-throughput results (PubChem BioAssay)
rCAG RNA binder – binds r(CAG) RNA repeats; r(CAG) RNA repeat, TO-PRO-1 dye displacement fluorescence; inhibition, % at 3 µM; 370,000 tested, 1.3% active;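 active means inhibition above the plate cutoff, the mean of all test compounds on that plate plus 3 SD, cut at about 35% in these data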;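 further: 0% = DMSO alone and 100% = 100 µM mitoxantrone as full dye displacement; higher means more dye released from RNA so lower well fluorescence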
PRMT1 inh – PRMT1 (human) inhibition, primary screen; Q99873; recombinant PRMT1, activity-based probe fluorescence polarization; 370,000 tested, 1.3% active; inhibition, % at 2.79 µM;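 active means inhibition above about 21% made by adding two undisclosed values, limit read from the data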
ABHD5 PLIN5 PPI – blocks binding of human ABHD5 to perilipin-5; Split G. princeps luciferase complementation, luminescence, 4 h; inhibition, % at 4 µM; AID 602281; 360,000 tested, 0.78% active; Q00G26+Q8WTS1;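 active means inhibition above the mean inhibition across every tested compound plus 3 SD, cut at about 22% in these data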;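 further: 0% = DMSO only wells and the 100% control is not disclosed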
Target sequence (Q00G26 whole entry, looked up): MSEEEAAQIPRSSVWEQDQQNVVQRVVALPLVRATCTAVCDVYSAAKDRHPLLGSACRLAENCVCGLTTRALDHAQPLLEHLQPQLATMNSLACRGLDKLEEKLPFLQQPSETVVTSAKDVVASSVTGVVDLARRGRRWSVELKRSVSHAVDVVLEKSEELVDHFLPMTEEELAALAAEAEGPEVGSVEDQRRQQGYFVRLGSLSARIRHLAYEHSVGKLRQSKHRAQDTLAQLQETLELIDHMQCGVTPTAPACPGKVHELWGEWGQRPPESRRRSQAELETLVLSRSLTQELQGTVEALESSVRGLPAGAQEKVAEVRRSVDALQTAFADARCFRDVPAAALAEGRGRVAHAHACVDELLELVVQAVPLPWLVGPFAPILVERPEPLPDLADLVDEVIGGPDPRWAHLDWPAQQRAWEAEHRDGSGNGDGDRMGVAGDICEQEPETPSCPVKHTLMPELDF
Target sequence (Q8WTS1 whole entry, looked up): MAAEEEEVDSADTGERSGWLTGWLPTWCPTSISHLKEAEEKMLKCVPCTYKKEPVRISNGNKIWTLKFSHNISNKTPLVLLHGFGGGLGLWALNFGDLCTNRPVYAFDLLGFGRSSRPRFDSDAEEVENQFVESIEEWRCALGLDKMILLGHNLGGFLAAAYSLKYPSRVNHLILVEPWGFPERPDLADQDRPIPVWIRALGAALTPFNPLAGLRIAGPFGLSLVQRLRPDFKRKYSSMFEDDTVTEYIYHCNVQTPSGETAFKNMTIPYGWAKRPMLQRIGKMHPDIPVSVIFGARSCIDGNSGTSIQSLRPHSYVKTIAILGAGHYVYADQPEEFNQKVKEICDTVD
LEDGF integ inh – blocks HIV-1 LEDGF/p75-dependent DNA integration; TR-FRET IN-LEDGF/p75 DNA integration, Eu/Cy5; inhibition, % at 3.7 µM; 370,000 tested, 0.64% active; AID 743269;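 active means inhibition above the screen-wide mean plus 3 SD, cut at about 13% in these data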;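 further: signal is the Cy5 over europium emission ratio at 671 and 618 nm; 0% = plate median of compound wells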
UHRF1 MBD2 ctr – human UHRF1 methylated DNA binding inhibitors | Q96T88 | UHRF1 binding to methylated oligo, TR-FRET | inhibition, % at 4.4 µM | 370,000 tested, 0.75% active | AID 687016; in the data active means inhibition above about 21%;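 further: UHRF1 SRA domain binding a hemimethylated CpG hairpin DNA probe; 0% = median of test compound wells and 100% = reference inhibitor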
MBD2 DNA inh – blocks human MBD2 binding to methylated DNA; TR-FRET, MBD2 binding to methylated oligonucleotide; inhibition, % at 4.4 µM; 370,000 tested, 0.31% active; in the data active means inhibition above about 13%
* hit, by the source's call; x = no result given. Hits are enriched below; roughly 4.1% of the tested compounds scored in any of these assays.

SMILES | rCAG RNA binder | PRMT1 inh | ABHD5 PLIN5 PPI | LEDGF integ inh | UHRF1 MBD2 ctr | MBD2 DNA inh
O=c1[nH]c2ccccc2c(O)c1O | 0 | 75* | 98* | -9 | 5 | 3
CCCCS(=O)c1c(O)c2ccccc2[nH]c1=O (configuration not stated) | -2 | 22* | -3 | -3 | 3 | 7
O=C(NCCc1c[nH]c2ccccc12)OCc1cn(-c2cccc(C(F)(F)F)c2)nn1 | 3 | -2 | x | -1 | 1 | 2
CCCCN1CC(COc2ccc(OC)cc2)OCCS1(=O)=O (configuration not stated) | 2 | -4 | x | 5 | 0 | -1
COc1ccc(OCCSc2nc3ccccc3n2CCC(=O)O)cc1 | 7 | -2 | -1 | 1 | -4 | -1
CC(C)(C)NC(=O)C(c1cc2ccccc2o1)n1c(-c2ccc(-c3ccccc3)cc2)nc2ccccc21 (configuration not stated) | 6 | 6 | 2 | -3 | 3 | 0
CCc1nnc(NC(=O)CN2C(=O)/C(=C/c3cc(OC)c(OC)c(OC)c3)SC2=S)s1 | 11 | 21* | -15 | -3 | -8 | 1
Cc1ccc(C2C(C#N)=C(N)Oc3cc4c(cc32)OCO4)cc1 (configuration not stated) | 7 | 9 | 4 | 7 | 2 | 0
O=C(NC1CC1)c1sc2ccccc2c1Cl | 0 | 4 | 2 | -3 | 3 | 3
Cc1nn(CC(=O)NC2C(=O)N3C(C(=O)O)=C(CSc4nnnn4C)CSC23)cc1Br (configuration not stated) | 1 | 22* | 11 | -7 | 3 | 0
COC(=O)[C@]12C[C@H](CC(=O)NCCC(C)C)C(=O)N(CCc3ccc(OC)c(OC)c3)C1=C[C@H](C(C)C)O[C@@H]2C1CC1 | 3 | -2 | x | -2 | 4 | 4
N#CCc1c(C#N)c(N)nc(N2CCN(c3ccc(F)cc3)CC2)c1C#N | 10 | 7 | 4 | -3 | -2 | 3
CCN(CC)c1nc(C(F)(F)F)nc2c1nnn2Cc1ccccc1 | -5 | 1 | 1 | -4 | 39* | 4
Cc1ccc(C(=O)N/C(=C/c2ccc(F)cc2)C(=O)NCc2ccncc2)cc1 | 1 | 0 | 5 | 2 | 23* | 3
N#Cc1c(N)sc2c1CCCCCC2 | 14 | 21* | -23 | 0 | -5 | -3
O=C(O)C1=C(C(=O)O)C2C=CC1C2 | 1 | 8 | 5 | 5 | 33* | 12
COc1cccc(S(=O)(=O)N(C)C[C@H]2OCc3cnnn3CCCC(=O)N([C@@H](C)CO)C[C@H]2C)c1 | -1 | -1 | 6 | -1 | 22* | 10
CN(Cc1ccncc1)C(=O)[C@@H]1CCCN1C(=O)[C@@H]1CCCN1 | 0 | 5 | 13 | -4 | 22* | 4
COc1ccc(Cl)cc1NC(=O)NNC(=O)c1ccccn1 | 4 | -2 | -2 | 2 | 2 | -2
CCN(CC)S(=O)(=O)c1cccc(NC(=O)COC(=O)C2COc3ccccc3O2)c1 (configuration not stated) | 4 | 0 | -5 | 1 | 24* | 0
CCCCc1cc(=O)oc2c(CN(C)C)c(O)ccc12 | -2 | 1 | 5 | -2 | -2 | 1
CC(C)(C)c1ccc(O)c(N=Cc2cc(Br)ccc2O)c1 | -1 | 21* | 3 | -1 | -3 | -2
Cc1cc(Sc2nnc(/N=C/N(C)C)s2)c2ccccc2n1 | 2 | 2 | 18 | 0 | 17 | 0
CC1(C#CC[N+]2(C)CCCCC2)CCC2C(O1)c1ccccc1OC2(C)C (configuration not stated) | -2 | -4 | 0 | 5 | 24* | 8
COc1ccc(N2CCN(C(=O)c3ccc4c(c3)NC(=O)C(CSCc3ccccc3F)N4)CC2)cc1 (configuration not stated) | 17 | 37* | -2 | 2 | 2 | -2
SMILES | rCAG RNA binder | PRMT1 inh | ABHD5 PLIN5 PPI | LEDGF integ inh | UHRF1 MBD2 ctr | MBD2 DNA inh
COc1ccc(C(=O)Nc2ccc(S(=O)(=O)Nc3cc(C)nc(C)n3)cc2)cc1 | 5 | 3 | -4 | -1 | -1 | 8
COC(=O)CSc1n[nH]c(=S)s1 | 1 | 2 | -1 | 3 | -2 | -6
[C-]#[N+][C@]12C(=O)[C@H](C=C(Cl)[C@@]1(C)C=C)C(C)(C)[C@H]1C(=O)N(C)c3cccc2c31 | 2 | -1 | x | -29 | -17 | -3
O=C(O)Cn1c(SCCOc2ccccc2)nc2ccccc21 | 5 | -1 | 1 | 2 | 6 | 0
Cc1ccc(C(=O)C=Cc2cccc(C)c2)cc1 | 5 | 2 | 15 | 0 | 3 | -1
COc1cccc(NC(=O)CSc2nc(O)c(C)c(=O)n2-c2ccc(C)cc2)c1 | 9 | 24* | -7 | -1 | 3 | 3
COc1ccc(S(=O)(=O)N2CCC(C(=O)Nc3nccs3)CC2)cc1 | 3 | 5 | 1 | -2 | 30* | -4
Cc1nn(C)c(C)c1/C=C/C(=O)O | 3 | -2 | 0 | 4 | 39* | 13
O=C(Nc1ccccc1SC(=O)c1ccccc1)c1ccccc1 | 4 | 94* | -7 | -2 | -4 | 1
COC(=O)C1CN(Cc2ccc(C)cc2)CCS(=O)(=O)N1Cc1cn(Cc2ccc(F)cc2)nn1 (configuration not stated) | 1 | -2 | x | 2 | 10 | 6
CCOC(=O)[C@]12CCCC=C1N(Cc1ccc(OC)cc1)C(=O)[C@@H]2CC(=O)NCCCN1CCCC1=O | 3 | 6 | x | -3 | -2 | 3
FC(F)(F)c1ccc(Cn2ccc3ccc(-c4ccc5ccn(Cc6ccc(C(F)(F)F)cc6)c5c4)cc32)cc1 | 12 | 2 | x | 0 | -3 | -4
COC(=O)C1=C(C)N(Cc2ccc(C(F)(F)F)cc2)C(=NCc2ccccc2)NC1c1ccc(C(F)(F)F)cc1 (configuration not stated) | 8 | 2 | x | -4 | 2 | 0
COCc1[nH]nc2c1C(c1cccc(C(F)(F)F)c1)N(c1ccc(OC)cc1)C2=O (configuration not stated) | 1 | -1 | x | -1 | -1 | 4
CCSc1nnc(NC(=O)c2ccccc2)s1 | -1 | 0 | -2 | 0 | -1 | -2
COc1ccc(C(=O)NNC(=O)CCC(=O)NNC(=O)c2ccc(OC)cc2)cc1 | 1 | 2 | -2 | 1 | 12 | 0
COc1ccccc1OCCSc1nc2ccccc2n1CCC(=O)O | 1 | 5 | 4 | 8 | 34* | 11
Cc1ccc(NNC(=O)Nc2ccc(Cl)cc2)nn1 | -2 | 24* | -3 | 3 | 7 | 1
CCc1nnc(NS(=O)(=O)c2ccc(NC(=O)c3ccco3)cc2)s1 | 8 | -1 | 14 | 1 | -2 | 4
COC(=O)c1ccc2nc(-c3ccc(OC)c(OC)c3)c(Cc3ccc(OC)cc3C)n2c1 | 18 | 9 | 9 | -3 | 21* | 12
Nc1nc(-c2ccco2)cs1 | 1 | 8 | -10 | 6 | 3 | 4
CCOC(=O)C(c1ccccc1)C(Nc1ccc(F)cc1)c1ccccn1 (configuration not stated) | -6 | -3 | 3 | 3 | -3 | 7
CC(C)(C)c1ccc(-c2noc(-c3ccc4c(c3)CCO4)n2)cc1 | 27 | 3 | 2 | 0 | 25* | 0
